# From PubChem BioAssay AID977606 (Broad Institute, 2014)
# Hit rate of the full screen: of about 1,500 compounds, about 430 (29%) were called active. These entries were drawn from the full list. Entries with a potency or affinity are not part of this list. Values without a mark were called inactive. No rule for the calls is given here.
# Assay: glucose-independent GLuc insulin release activation – cell-based, INS-1E, Gaussia luciferase, luminescence, cherry-pick, counter-screen for glucose-dependent insulin secretion activators, dose response (AID 977606);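 also: 0% = median of neutral control wells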
# Details: INS-1E Gaussia luciferase insulin secretion, no glucose, 100% = twice neutral-control luminescence; series mostly up to 35 µM; activation: at the top concentration
row,Compound,activation
1,Nc1nc(N)nc(-c2ccc(Cl)cc2)n1,20.1%
2,Cc1cccc(-c2cc3nc4c(c(N5CCCC(O)C5)n3n2)CCC4)c1 (configuration not stated),-17.7%
3,C=C1[C@@H](O)[C@H](CC(C)C)N(Cc2ccccc2Br)S1(=O)=O,1.38%
4,Cc1c(NC(=S)NC(=O)c2sc3ccccc3c2Cl)cccc1C(=O)O,-3.09%
5,CCn1nnc(NC(=O)c2sc3ccccc3c2Cl)n1,9.4%
6,Fc1ccc(-c2csc3nnc(SCc4cccnc4)n23)cc1,-10.5%
7,CC(C)(C)OC(=O)N1CCCN(C(=O)c2ccc(Cl)cc2)CC1,-6.9%
8,COc1nc(Nc2ccccc2)nc(OC)n1,18.4%
9,CC1(C)N=C(c2ccccc2)C(c2ccccc2)=N1,-1.46%
10,COc1ccc2nc3ccccc3nc2c1NC(=O)c1ccc(Cl)cc1,21.8%
11,Cc1c(C)n(CCCN(C)C)c2ncnc(Nc3ccccc3)c12,-21.3%
12,COc1ccc(C)c(-n2c(=O)n(Cc3ccccc3)c(=O)c3[nH]cnc32)c1,-3.94%
13,COc1ccc(CCn2nnc(-c3ccc(NC(C)=O)c(Cl)c3)n2)cc1,-1.36%
14,NC(=O)COC(=O)c1ccccc1Oc1ccccc1,2.37%
15,Cc1ccc(OCC(=O)NC(C)c2ccccc2)cc1 (configuration not stated),9.34%
16,Fc1ccc(-c2cc(C(F)(F)F)nc(-n3cncn3)n2)cc1,21.9%
17,CCOC(=O)c1cnc2c(cnn2C)c1Oc1ccc(OC)cc1,5.49%
18,CCOC(=O)Nc1ccc2c(c1)Sc1ccccc1N2C(=O)CCN1CCOCC1,0.499%
19,CCNc1nc(CC)nc2c1oc1ccccc12,8.28%
20,COCCn1c(-c2ccc3ccccc3c2)nc2c1c(=O)[nH]c(=O)n2CC(C)C,10.6%
21,CCCCn1c(-c2ccncc2)nc2c1c(=O)[nH]c(=O)n2CC(C)C,31.7%
22,Cc1cc(S(=O)(=O)NCc2cccnc2)ccc1F,-4%
23,Cc1cccn2cc(CCNS(=O)(=O)c3cccs3)nc12,-10.6%

row,Compound,activation
1,COc1cc2ccc(C(C)=NNC(N)=S)cc2cc1OC,-6.54%
2,O=C(Nc1ccnn1C1CCN(C2CCC2)CC1)c1ccccc1Cl,-5.89%
3,CC1Cc2ccccc2N1C(=S)NC(=O)c1cccc(Br)c1 (configuration not stated),-5.85%
4,O=S(=O)(NCC1CCCO1)c1ccc(Cl)nc1 (configuration not stated),-8.07%
5,CC(C)CC(=O)Nc1c2c(nn1-c1ccc(F)cc1)CS(=O)(=O)C2,-0.198%
6,Cc1ccccc1-n1nc2c(c1NC(=O)c1cc3ccccc3oc1=O)CS(=O)(=O)C2,5.15%
7,O=C1N(c2ccccc2)c2ccccc2[C@]12C[C@H](O)CO2,-11.7%
8,CC(C(=O)Nc1ccc2[nH]c(=O)[nH]c2c1)N1CCN(Cc2ccc3c(c2)OCO3)CC1 (configuration not stated),-9.39%
9,O=C(c1ccco1)N1CCN(C2CN(Cc3ccccc3)S(=O)(=O)C2)CC1 (configuration not stated),-9.32%
10,COc1ccc(-c2nnc3sc(-c4ccco4)nn23)cc1OC,6.22%
11,COc1ccc(-c2nc(C(=O)O)cs2)cc1OC,-3.24%
12,COc1ccc(-c2ccncc2)cc1OC,15.7%
13,COc1ccc(-c2nnn(Cc3nc(N)nc(N4CCOCC4)n3)n2)cc1OC,-2.45%
14,Cc1ccc2nc(N3CCN(C(=O)CCCC(=O)O)CC3)nc(-c3ccccc3)c2c1,25.8%
15,COc1ccc(-c2cc(-c3ccco3)[nH]c(=O)c2C#N)cc1OC,-10.6%
16,CC(C)C(C(=O)NCc1ccco1)N(CC1CCCO1)C(=O)CNS(=O)(=O)c1ccc(F)cc1 (configuration not stated),8.11%
17,COc1cccc(-n2c(=O)n(Cc3ccccc3)c(=O)c3[nH]cnc32)c1C,1.8%
18,CCOc1nc(NC(=O)NS(=O)(=O)c2cccc(Cl)c2)nc(-c2ccccc2)n1,-0.406%
19,COc1ccccc1-n1cnc2sc(C)c(C)c2c1=O,-11.2%
20,CCCCNC(=O)O[C@H]1C[C@@H]2CCN3C(=O)CCC[C@H]([C@H]1CC)[C@H]23,-16.4%
21,COc1ccc(CCNS(=O)(=O)c2cccc(C)c2)cc1OC,-10.9%
22,CCNC(=O)C1(C)CCCN1Cc1cccc(C(F)(F)F)c1 (configuration not stated),24.4%
23,O=C(c1ccccc1F)N1CCCC(N2CCN(Cc3ccc4c(c3)OCO4)CC2)C1 (configuration not stated),-10.6%

row,Compound,activation
1,CCN(CC)CCCN=C1N[C@@H](c2ccccc2)C(C(=O)OC)=C(C)N1CC,-10.1%
2,COc1ccc(S(=O)(=O)N(C)c2ccc(C(=O)N3CCCC3)cc2)cc1OC,-8.35%
3,CCN(CC)C(=O)c1ccccc1NS(=O)(=O)c1ccc(C)cc1,-0.799%
4,CCN(CCC(=O)O)c1ccccc1,-5.78%
5,CCCCC(=O)N(C)c1c(CC)nc2c(OCc3ccc(C(F)(F)F)cc3)cccn12,16.1%
6,C=C(C)n1c(=O)n(Cc2ccccc2C)c2ccccc21,13.3%
7,CCOC(=O)N1CCN(S(=O)(=O)N2CCCC(C(=O)NCc3cc(OC)ccc3OC)C2)CC1 (configuration not stated),23.5%
8,COc1cc(C(F)(F)F)c(C(=O)NCc2cccc(Cl)c2)cn1,-12.8%
9,CCCNC(=O)C1(C)CCN(C(=O)c2cccc(C(F)(F)F)c2)C1 (configuration not stated),12%
10,CCn1cc(S(=O)(=O)NCCc2ccc(OC)c(OC)c2)cn1,1.79%
11,O=C(Nc1nnc(-c2ccc(Cl)cc2)o1)NC1CCCCC1,6.27%
12,COc1cc2cnc(-c3ccsc3)cc2cc1OC,3.85%
13,CCOC(=O)C1CCCN(C(=O)c2cccnc2Oc2ccccc2)CC1 (configuration not stated),-3.81%
14,CCOC(=O)c1ccc(S(=O)(=O)N2CCC(C(=O)Nc3nnc(C)o3)CC2)cc1,6.79%
15,CCc1cccc(NC(=O)C2CCCN2S(=O)(=O)c2ccc3c(c2)n(C)c(=O)c(=O)n3C)c1 (configuration not stated),-8.87%
16,Cc1cccc(C)c1OCCCn1ccnc1,9.39%
17,CCSc1ncnc2sc3c(c12)CCC3,55.8%
18,O=C1c2cccnc2C(Nc2cccc(F)c2)N1Cc1ccco1 (configuration not stated),15.7%
19,C[C@@H]1CN([C@H](C)CO)C(=O)CCCn2nncc2CO[C@H]1CN(C)C(=O)Nc1ccnc(N2CCOCC2)c1,7.66%
20,CCOc1ccc(Nc2oc(-c3cccc(Cl)c3)nc2C#N)cc1,-0.811%
21,Cc1ccc(-c2nc(C#N)c(NCC3CCCO3)o2)cc1 (configuration not stated),-7.63%
22,CN1CCN(C(=O)c2cccc(-c3cnc4cnc(-c5ccccc5Oc5ccccc5)cn34)c2)CC1,14.4%
23,N#Cc1ccc(-c2ccc3c(c2)[C@@H]2[C@@H](CCN2C(=O)C2CCCC2)[C@@H](CO)N3)cc1,-18.1%

row,Compound,activation
1,COc1ccccc1C(=O)N/N=C(\C)CC(=O)Nc1ccc2c(c1)OCCO2,-2.67%
2,COc1ccc(-n2c(=S)[nH]c3cc(C(=O)Nc4ccc(OC)c(OC)c4)ccc3c2=O)cc1,3.17%
3,C=CCc1ccccc1Oc1cc(OC)nc(N)n1,-9.57%
4,COc1ccccc1CNC(=O)CCNS(=O)(=O)c1ccc2[nH]c(=O)oc2c1,-11.6%
5,COc1ccc(-c2ccc(SCc3ccccn3)nn2)cc1OC,1.81%
6,CC1(C(=O)NCc2ccccc2)CN(S(C)(=O)=O)CC(=O)N1C1CC1 (configuration not stated),32.6%
7,CC(C)NC(=O)C1(C)CCN1Cc1cccc(C#N)c1 (configuration not stated),2.56%
8,Cc1ccccc1CN(C)Cc1cc(=O)oc2c(C)c(C)ccc12,25.7%
9,C[C@H]1CN=C(N(C)C)N1CC1CCCC1,-1.37%
10,COc1ccccc1NS(=O)(=O)c1cccc(C(=O)N/N=C/c2c(C)nn(-c3ccccc3)c2N2CCCC2)c1,-20.3%
11,Cc1nn(-c2ccccc2)c(N2CCCC2)c1/C=N/O,-6.01%
12,COc1ccc(S(=O)(=O)Nc2cccc(-c3ccc4nncn4n3)c2)cc1F,-4.18%
13,CNC(=O)c1[nH]nc2c1CCc1cc(OC)ccc1-2,26.6%
14,COc1ccc2c(c1)CCc1cc(C(=O)O)sc1-2,0.793%
15,COc1ccc2c(c1)[C@@]1(OCCC=C[C@H]1C)C(=O)N2CC1CC1,2.55%
16,CCOc1ccc(C(C)=O)cc1COC(=O)CN1C(=O)NC2(CCCC2)C1=O,-3.42%
17,NC(=O)C1CCN(c2nc(-c3ccccc3)nc3ccccc23)CC1,21.8%
18,CN(Cc1ccccc1)c1ncnc2[nH]ncc12,-5.45%
19,O=C(Nc1ccc(F)cc1)c1cccnc1Oc1ccccc1,-4.69%
20,c1ccc(-c2ccccc2OCCN2CCCCC2)cc1,15.9%
21,N#Cc1sc2nc3c(c(-c4cccnc4)c2c1N)CCC3,-3.17%
22,Cc1cccc(C)c1NC(=O)C1c2ccccc2OCC(=O)N1CCCN1CCOCC1 (configuration not stated),-8.75% [at 11 µM]
23,Cc1ccc(CS(=O)Cc2ccc(C(=O)NCc3ccccc3)o2)cc1 (configuration not stated),7.13%

row,Compound,activation
1,Cc1ccc(C(=O)n2nc(-c3cccnc3)nc2N)cc1,-5.96%
2,CC(=O)NCCc1nc2ccccc2n1CCOc1cccc(C)c1,5.03%
3,COc1ccc(OCC(=O)NNC(=O)Cn2c(=O)cnc3ccccc32)cc1,6.08%
4,CCCCCCn1c(-c2cccs2)n[nH]c1=S,17.7%
5,CCN1CCN(CC(=O)Nc2ccc(C(C)=O)cc2)CC1,28%
6,COc1ccc(OC)c(-c2nnc3n2N=C(c2ccc(OC)c(OC)c2)CS3)c1,18.8%
7,CC[C@@H]1CC2=C(C(=O)OC(C)(C)O2)[C@H](c2ccc(F)cc2)O1,2.8%
8,CCOC(=O)c1sc2nc(-c3ccccc3)ccc2c1N,0.732%
9,C#Cc1cccc(-n2nnc(C(=O)OC)c2-c2ccccc2)c1,-7.18%
10,Cc1cc(-c2ccccc2)n2nc(N)nc2n1,-12.7%
11,CCCc1cc(=O)oc2cc(OCC(=O)NC3CCN(Cc4ccccc4)CC3)ccc12,-7.23%
12,CNC(=O)C1CC(=O)N(c2ccc(OCC(=O)Nc3ccccc3)cc2)C1 (configuration not stated),5.56%
13,Cc1ccc2c(c1)c(-c1ccccc1)nc1nncn12,-6.19%
14,CCC(CC)NC(=O)c1ccccc1Oc1ccccc1,9.88%
15,COc1ccc(C2=Nn3c(nnc3-c3ccncc3)SC2)cc1OC,-11.7%
16,C/C(Cl)=C\Cn1c(N2CCCC2)nc2c1c(=O)n(C)c(=O)n2C,14.8%
17,CCOc1cc(/C=C(\CC(=O)O)c2nc3ccccc3s2)ccc1OC,13.1%
18,C=CCN1C(=O)CSc2ccc(C(=O)OCC)cc21,-1.71%
19,CC(NC(=O)C1CCCN1S(=O)(=O)c1ccc2c(c1)n(C)c(=O)c(=O)n2C)c1ccccc1 (configuration not stated),-5.02%
20,N#CCCN(Cc1ccccc1)C(=O)c1cccs1,-7.34%
